From PubChem BioAssay (Tox21)
Results filed as inconclusive are left out. Activity calls are given as the source filed them. The call rests on the fitted dose curve; in most records, active means well fitted curve in the direction sought with a large enough effect in the repeat runs; inconclusive means weak or mixed curves; inactive means no such curve, though single readings can be large; an effect the other way counts as inactive or inconclusive.

Legend:
[1] = biological target: Cytochrome P450 2C19 (Homo sapiens) (UniProt P33261); test: Cytochrome P450 Family 2 Subfamily C Member 19 (CYP2C19) small molecule antagonists: luciferase reporter qHTS assay (AID 1671197); further: nearly all actives have a fitted effect of over 65% in size
Sequence of Cytochrome P450 2C19 (Homo sapiens) (P33261 whole entry, looked up): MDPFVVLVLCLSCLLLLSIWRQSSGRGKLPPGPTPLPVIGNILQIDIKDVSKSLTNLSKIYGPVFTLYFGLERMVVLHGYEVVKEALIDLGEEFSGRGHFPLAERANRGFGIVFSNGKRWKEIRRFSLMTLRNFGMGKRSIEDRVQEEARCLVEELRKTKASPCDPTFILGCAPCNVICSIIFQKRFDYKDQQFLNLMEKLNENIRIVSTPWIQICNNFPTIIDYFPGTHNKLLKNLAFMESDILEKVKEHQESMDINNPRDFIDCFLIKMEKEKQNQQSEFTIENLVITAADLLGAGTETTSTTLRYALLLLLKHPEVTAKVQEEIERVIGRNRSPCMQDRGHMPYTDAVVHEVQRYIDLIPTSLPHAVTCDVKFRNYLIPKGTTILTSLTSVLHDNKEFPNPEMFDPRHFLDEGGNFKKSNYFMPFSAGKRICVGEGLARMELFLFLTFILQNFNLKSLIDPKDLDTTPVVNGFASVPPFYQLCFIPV
Summary of the method: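 P450-Glo CYP2C19 system: enzyme-substrate mix with compound 10 min at room temperature, then NADPH regeneration solution, 1 h at 37C. Proluciferin-to-luciferin conversion detected by luminescence after 20 min with detection reagent; ketoconazole as positive control.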

[2] = biological target: Cytochrome P450 2C9 (Homo sapiens) (UniProt P11712); test: Cytochrome P450 Family 2 Subfamily C Member 9 (CYP2C9) small molecule antagonists: luciferase reporter qHTS assay (AID 1671198); further: nearly all actives have a fitted effect of over 50% in size
Sequence of Cytochrome P450 2C9 (Homo sapiens) (P11712 whole entry, looked up): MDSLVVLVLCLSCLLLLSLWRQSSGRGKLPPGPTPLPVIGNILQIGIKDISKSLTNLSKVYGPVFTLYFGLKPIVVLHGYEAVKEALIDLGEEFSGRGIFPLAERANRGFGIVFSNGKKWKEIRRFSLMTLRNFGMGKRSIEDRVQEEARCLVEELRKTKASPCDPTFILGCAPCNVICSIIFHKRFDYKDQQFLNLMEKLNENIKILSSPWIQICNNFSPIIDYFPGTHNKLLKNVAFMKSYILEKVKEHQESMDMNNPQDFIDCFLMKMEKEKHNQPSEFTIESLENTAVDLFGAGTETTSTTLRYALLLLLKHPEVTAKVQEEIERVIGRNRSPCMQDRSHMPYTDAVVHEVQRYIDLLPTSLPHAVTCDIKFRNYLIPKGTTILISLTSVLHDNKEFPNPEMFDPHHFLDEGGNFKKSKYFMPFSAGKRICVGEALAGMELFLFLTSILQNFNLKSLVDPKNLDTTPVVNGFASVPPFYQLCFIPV
Summary of the method: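 P450-Glo proluciferin substrate with CYP2C9 enzyme; 10 min RT preincubation, then NADPH regeneration 1 h at 37C; luciferin detection reagent 20 min RT, luminescence in relative luminescence units.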

[3] = biological target: Cytochrome P450 1A2 (Homo sapiens) (UniProt P05177); test: Cytochrome P450 Family 1 Subfamily A Member 2 (CYP1A2) small molecule antagonists: luciferase reporter qHTS assay (AID 1671199); further: nearly all actives have a fitted effect of over 50% in size
Sequence of Cytochrome P450 1A2 (Homo sapiens) (P05177 whole entry, looked up): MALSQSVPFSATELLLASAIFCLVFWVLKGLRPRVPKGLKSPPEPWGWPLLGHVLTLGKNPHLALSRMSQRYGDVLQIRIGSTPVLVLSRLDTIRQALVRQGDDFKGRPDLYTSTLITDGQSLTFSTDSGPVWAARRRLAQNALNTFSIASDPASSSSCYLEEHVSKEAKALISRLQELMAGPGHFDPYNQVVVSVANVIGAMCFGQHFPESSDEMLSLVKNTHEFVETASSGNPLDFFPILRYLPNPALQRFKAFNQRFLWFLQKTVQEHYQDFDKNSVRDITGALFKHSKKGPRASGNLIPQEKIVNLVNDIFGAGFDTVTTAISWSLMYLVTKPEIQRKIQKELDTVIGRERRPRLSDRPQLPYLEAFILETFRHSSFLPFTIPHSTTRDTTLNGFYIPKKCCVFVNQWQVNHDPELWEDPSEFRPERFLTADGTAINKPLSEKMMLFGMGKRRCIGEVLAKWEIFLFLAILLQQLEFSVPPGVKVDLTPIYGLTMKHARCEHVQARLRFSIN
Summary of the method: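 P450-Glo CYP1A2 enzyme–proluciferin substrate mix with compound 10 min at room temperature, then NADPH regeneration 1 h at room temperature. Luciferin detection reagent added, luminescence read after 20 min; furafylline positive control.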

[4] = biological target: Voltage-gated inwardly rectifying potassium channel KCNH2 (Homo sapiens) (UniProt Q12809); test: Human Ether-a-go-go-Related Gene (hERG) channel small molecule antagonists: fluorescence cell-based qHTS assay (AID 1671200); further: nearly all actives have a fitted effect of over 50% in size
Sequence of Voltage-gated inwardly rectifying potassium channel KCNH2 (Homo sapiens) (Q12809 whole entry, looked up): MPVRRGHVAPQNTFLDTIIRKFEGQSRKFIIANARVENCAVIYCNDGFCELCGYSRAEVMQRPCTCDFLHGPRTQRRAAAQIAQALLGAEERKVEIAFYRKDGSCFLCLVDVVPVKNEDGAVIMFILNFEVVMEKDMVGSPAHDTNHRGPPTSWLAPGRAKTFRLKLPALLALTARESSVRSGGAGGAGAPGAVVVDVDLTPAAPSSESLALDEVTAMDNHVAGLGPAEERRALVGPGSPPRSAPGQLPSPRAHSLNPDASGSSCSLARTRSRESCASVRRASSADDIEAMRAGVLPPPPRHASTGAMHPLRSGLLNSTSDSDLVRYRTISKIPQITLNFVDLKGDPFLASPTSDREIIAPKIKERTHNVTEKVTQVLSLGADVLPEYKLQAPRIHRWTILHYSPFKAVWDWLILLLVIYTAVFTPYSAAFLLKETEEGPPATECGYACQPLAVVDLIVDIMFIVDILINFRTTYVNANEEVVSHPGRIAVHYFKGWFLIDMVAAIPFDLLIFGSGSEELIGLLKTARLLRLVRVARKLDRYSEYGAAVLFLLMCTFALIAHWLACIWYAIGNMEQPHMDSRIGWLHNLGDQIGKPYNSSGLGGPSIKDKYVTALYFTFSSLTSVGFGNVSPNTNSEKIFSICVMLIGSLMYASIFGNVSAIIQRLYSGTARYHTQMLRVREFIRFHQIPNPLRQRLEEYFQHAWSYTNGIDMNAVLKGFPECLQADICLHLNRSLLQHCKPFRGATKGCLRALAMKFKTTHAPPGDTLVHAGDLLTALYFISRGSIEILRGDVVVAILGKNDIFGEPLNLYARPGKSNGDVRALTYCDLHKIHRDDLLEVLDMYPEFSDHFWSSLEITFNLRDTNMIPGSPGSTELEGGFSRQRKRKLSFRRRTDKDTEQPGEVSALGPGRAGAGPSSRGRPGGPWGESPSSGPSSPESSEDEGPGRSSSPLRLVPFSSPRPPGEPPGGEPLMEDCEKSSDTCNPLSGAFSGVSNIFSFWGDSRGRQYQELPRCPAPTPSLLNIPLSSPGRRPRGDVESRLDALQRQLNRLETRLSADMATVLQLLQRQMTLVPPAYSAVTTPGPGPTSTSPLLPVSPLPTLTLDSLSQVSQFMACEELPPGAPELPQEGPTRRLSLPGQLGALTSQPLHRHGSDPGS
Summary of the method: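 In this thallium-flux screen, overnight-cultured U2OS cells bearing the channel are dye-loaded in darkness for an hour, rested 10 min at room temperature, and then monitored kinetically at 480/540 nm for two minutes post-stimulus.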

[5] = biological target: Cytochrome P450 3A4 (Homo sapiens) (UniProt P08684); test: Cytochrome P450 Family 3 Subfamily A Member 4 (CYP3A4) small molecule antagonists: luciferase reporter qHTS assay (AID 1671201); further: nearly all actives have a fitted effect of over 50% in size
Sequence of Cytochrome P450 3A4 (Homo sapiens) (P08684 whole entry, looked up): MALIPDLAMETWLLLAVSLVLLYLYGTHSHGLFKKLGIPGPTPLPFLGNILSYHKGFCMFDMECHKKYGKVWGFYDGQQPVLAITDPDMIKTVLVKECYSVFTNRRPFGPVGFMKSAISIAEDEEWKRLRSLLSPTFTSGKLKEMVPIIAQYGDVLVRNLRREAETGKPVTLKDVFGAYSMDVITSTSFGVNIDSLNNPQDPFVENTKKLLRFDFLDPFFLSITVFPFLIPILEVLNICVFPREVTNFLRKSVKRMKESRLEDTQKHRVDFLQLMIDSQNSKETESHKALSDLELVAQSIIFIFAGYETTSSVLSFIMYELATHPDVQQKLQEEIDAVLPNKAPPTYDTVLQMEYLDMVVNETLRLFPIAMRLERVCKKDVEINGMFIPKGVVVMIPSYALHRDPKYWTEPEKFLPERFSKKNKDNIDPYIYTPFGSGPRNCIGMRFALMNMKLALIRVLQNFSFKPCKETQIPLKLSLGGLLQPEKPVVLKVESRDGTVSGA
Summary of the method: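 CYP3A4 activity was followed with a P450-Glo proluciferin substrate. Test compounds in DMSO were preincubated 10 min; NADPH regeneration then ran 1 h, and light output was read 20 min after detection reagent.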

Measured: Potency
Potency means the concentration at half of the fitted maximal effect.

O=C(O)CO
inactive: all assays above

CCCCOC(=O)CCCCC(=O)OCCCC
inactive: [4] | [5]
active: [1] 35.6 µM | [2] 11.2 µM | [3] 31.7 µM

Cc1ccc(Nc2c(F)cccc2Cl)c(CC(=O)O)c1
active: [1] 8.71 µM | [2] 17.4 µM | [3] 12.3 µM
inactive: [4] | [5]

O=C1CC[C@@H](C(=O)O)N1
inactive: all assays above

OCC(CO)n1cnc(-c2ccc(F)cc2)c1-c1ccnc(Oc2ccccc2)n1
active: [1] 31.7 µM | [2] 35.6 µM
inactive: all other assays above

COc1ccc(C(=O)NCc2ccc(OCCN(C)C)cc2)cc1OC
inactive: all assays above

CCC(CO)(CO)[N+](=O)[O-]
inactive: all assays above

O=c1[nH][nH]c(=O)c2cc([N+](=O)[O-])ccc12
inactive: all assays above

CC(C)N=C=NC(C)C
inactive: all assays above

Cc1ccc2c(c1[N+](=O)[O-])C(=O)c1ccccc1C2=O
active: [3] 4.93 µM | [5] 15.6 µM
inactive: all other assays above

CC(C)(C)C1(CCc2ccc(Cl)cc2)CO1 (configuration not stated)
inactive: [5]
active: [1] 1.26 µM | [2] 17.8 µM | [3] 20 µM | [4] 24.5 µM

CC(C)c1ccc(C(=O)N=C(N)N)cc1S(C)(=O)=O
active: [3] 44.4 µM
inactive: all other assays above

O=C(c1ccccc1)C1CCC1
inactive: all assays above

CC(C)COC(=O)c1ccc(O)cc1
inactive: [4] | [5]
active: [1] 3.17 µM | [2] 25.2 µM | [3] 2.82 µM

CC(C)N(C)C
inactive: all assays above

COC(OC)OC
inactive: all assays above

CCC(CO)(CO)CO
inactive: all assays above

Cc1ccc(N(CCO)CCO)cc1
active: [1] 17.8 µM | [2] 39.9 µM | [3] 31.7 µM
inactive: [4] | [5]

CC[C@@H](CO)NCCN[C@@H](CC)CO
inactive: all assays above

FC(F)(F)C(F)(F)C(F)(F)C(F)(F)CCI
inactive: all assays above

O=CNNC=O
inactive: all assays above

O=C1c2ccccc2C(=O)c2c(O)ccc(O)c21
active: [3] 3.17 µM
inactive: all other assays above

CCCCCCCCCCCCCC(=O)OCC(O)CO (configuration not stated)
inactive: [4] | [5]
active: [1] 35.6 µM | [2] 22.4 µM | [3] 22.4 µM

CCc1ccc(C)cc1
inactive: all assays above

c1ccc(CCCc2ccncc2)cc1
inactive: [4]
active: [1] 0.633 µM | [2] 2 µM | [3] 1.42 µM | [5] 0.448 µM

CC(C)(O)c1coc(S(=O)(=O)NC(=O)Nc2c3c(cc4c2CCC4)CCC3)c1
inactive: [4]
active: [1] 35.6 µM | [2] 25.2 µM | [3] 17.8 µM | [5] 22.4 µM

CCCCC[C@H](O)/C=C/[C@H]1[C@H](O)CC(=O)[C@@H]1C/C=C\CCCC(=O)O
inactive: all assays above

O=S(=O)(Cl)c1c(Cl)cccc1Cl
inactive: all assays above

COC1CCC=CO1 (configuration not stated)
inactive: all assays above

CC1CCCC(=O)C1=O (configuration not stated)
inactive: all assays above

O=C(NC(Cc1cc(=O)[nH]c2ccccc12)C(=O)O)c1ccc(Cl)cc1 (configuration not stated)
inactive: all assays above

O=S(=O)(O)CO
active: [1] 35.1 µM | [3] 31.3 µM
inactive: all other assays above

COC(=O)c1sccc1S(N)(=O)=O
active: [1] 79.6 µM
inactive: all other assays above

CC(=O)OCCC(C)CC(C)(C)C (configuration not stated)
inactive: all assays above

COc1cc(NS(=O)(=O)c2ccc(N)cc2)nc(C)n1
inactive: all assays above

Cc1ccc2c(c1)CCCN2
inactive: [4] | [5]
active: [1] 39.9 µM | [2] 39.9 µM | [3] 3.17 µM

O=C(c1ccccc1)c1ccc(O)cc1
active: [1] 40.4 µM | [3] 32.1 µM
inactive: all other assays above

COc1cc(S(=O)(=O)Nc2ccccc2)c(OC)cc1N
inactive: [4]
active: [1] 15.9 µM | [2] 35.6 µM | [3] 39.9 µM | [5] 3.56 µM

C/C(C=O)=C\c1ccccc1
inactive: all assays above

C[C@@H]1C[C@H]2[C@@H]3CCC4=CC(=O)C=C[C@]4(C)[C@@]3(F)[C@@H](O)C[C@]2(C)[C@@]1(O)C(=O)COP(=O)(O)O
inactive: all assays above

O=C(O)CCS
inactive: all assays above

CNc1c2c(nn1C)CCCC2
inactive: all assays above

CC(=O)N[C@@H](Cc1ccc(O)cc1)C(=O)O
inactive: all assays above

CCOC(=O)C(C)O (configuration not stated)
inactive: all assays above

O=C(/C=C/c1ccc([N+](=O)[O-])cc1)c1ccccc1
active: [1] 1.59 µM | [2] 11.3 µM | [3] 5.04 µM
inactive: [4] | [5]

CCCCCCCCCCCCCCCC(=O)OCC
inactive: all assays above

CC(C)c1ccc(C#N)cc1
inactive: all assays above

O=C1OC[C@H](Cc2cccc(O)c2)[C@H]1Cc1cccc(O)c1
inactive: [4]
active: [1] 4.8 µM | [2] 13.5 µM | [3] 10.7 µM | [5] 9.58 µM

CCN(Cc1cccc(S(=O)(=O)O)c1)c1ccc(C(=C2C=CC(=[N+](CC)Cc3cccc(S(=O)(=O)O)c3)C=C2)c2ccccc2S(=O)(=O)[O-])cc1
inactive: [4]
active: [1] 17.9 µM | [2] 11.3 µM | [3] 17.9 µM | [5] 14.2 µM

NC(=O)CCCCC(N)=O
inactive: all assays above

Cc1cc([N+](=O)[O-])ccc1N
inactive: [4] | [5]
active: [1] 35.1 µM | [2] 39.4 µM | [3] 3.51 µM

CCCCCCC(O)CCCCCCCCCCC(=O)OC (configuration not stated)
active: [2] 35.6 µM
inactive: all other assays above

CSSc1ccoc1C
inactive: all assays above

CCCCCCC(CO)CCCC (configuration not stated)
inactive: all assays above

CCN(Cc1cccc(S(=O)(=O)O)c1)c1ccc(C(=C2C=CC(=[N+](CC)Cc3cccc(S(=O)(=O)O)c3)C=C2)c2ccc(O)cc2S(=O)(=O)[O-])cc1
active: [1] 13.6 µM | [2] 6.83 µM | [3] 17.2 µM | [5] 19.3 µM
inactive: [4]

SCCc1cnccn1
inactive: [4] | [5]
active: [1] 31.7 µM | [3] 35.6 µM

CCCCCCCCCCCCCOS(=O)(=O)O
not listed: [2]
inactive: all other assays above

Cc1ccc(S(=O)(=O)NC(=O)NC2CCCCC2)cc1
not listed: [2]
inactive: all other assays above

CC(CO)(CO)C(=O)O
inactive: [2] | [4] | [5]
active: [1] 72.4 µM

Nc1nc(-c2ccc([N+](=O)[O-])cc2)cs1
inactive: [4]
active: [1] 3.6 µM | [3] 5.08 µM

CC(CN(CCN(CC(C)OCCO)CC(C)OCCO)CC(C)OCCO)OCCO (configuration not stated)
inactive: [3] | [4]
active: [1] 86.1 µM
